Experimental data as given in PubChem BioAssay (NCI).
The panel holds about 83,000 compounds, 20% with a hit somewhere; the sample as a whole holds those more often.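 Cells were grown in 96-well plates and exposed to the test compound at a single concentration for 48 hours; results are reported as percent growth, with values below 10 considered active.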 Values without a mark were called inactive. Active and inactive are the calls of the source.

Assays:
Assay in all cases: NCI-60 one-dose screen, 48 h (100 = growth as untreated, 0 = no growth, -100 = all killed)
Conditions in all cases: 10 µM unless noted
SR leukemia = system: SR leukemia
RPMI-8226 leukemia = system: RPMI-8226 leukemia
OVCAR-8 ovarian = system: OVCAR-8 ovarian
OVCAR-4 ovarian = system: OVCAR-4 ovarian
IGROV1 ovarian = system: IGROV1 ovarian
OVCAR-3 ovarian = system: OVCAR-3 ovarian
HS 578T breast = system: HS 578T breast
NCI/ADR-RES ovarian = system: NCI/ADR-RES ovarian
SK-OV-3 ovarian = system: SK-OV-3 ovarian

Structure (SMILES)	growth (SR leukemia)	growth (RPMI-8226 leukemia)	growth (OVCAR-8 ovarian)	growth (OVCAR-4 ovarian)	growth (IGROV1 ovarian)	growth (OVCAR-3 ovarian)	growth (HS 578T breast)	growth (NCI/ADR-RES ovarian)	growth (SK-OV-3 ovarian)
O=C(Nc1ccc(NC(=O)c2cc(=O)[nH]c3ccccc23)cc1)Nc1cccc(C(F)(F)F)c1	61.1%	74.4%	65.2%	74.2%	64.9%	63.9%	50.8%	103%	
CCCCCCCCn1ccc2cc(NC(=O)CN3CCN(c4nc(C)cc(Cl)n4)CC3)ccc21	23.5%	99.3%	106%	83.7%	74.4%	109%	89.9%	93.2%	110%
CCN(CC)c1nc(SCc2ccccc2Cl)ncc1C	95.6%	93.5%	104%	101%	109%	109%	124%	92.2%	
CCN(c1ccc(Cl)cc1)c1nc(-c2ccc([N+](=O)[O-])cc2)cs1	83.4%	91.5%	103%	92.7%	73%	102%	87%	101%	95.7%
COc1ccc2[nH]cc(-c3nc(-c4cn(C)c5c(Cl)nccc45)cs3)c2c1	13.9%	44.7%	22.9%	68.8%	71.3%	77.6%	54.3%	11.1%	60.1%
CCOC(=O)CSc1ncnc2c1c(-c1ccccc1)c(-c1ccccc1)n2-c1ccc(C)cc1	80.4%	37.8%	54.5%	80.4%		66.4%	81.7%	98.4%	56%
COC(=O)c1c2c(c[n+]([O-])c1C)C(=O)C(NCc1ccccc1)=CC2=O	2.6% (active)	-24.5% (active)	-2.43% (active)	-97% (active)	-54.3% (active)	-35.3% (active)	-15.3% (active)	-14.1% (active)	8.1% (active)
COc1ccc(C(c2cc(OC)c(OC)c(OC)c2)N2CCN(c3ccccc3)CC2)cc1 (centres undefined)	33.2%	89.3%	99.1%	89.9%	72.7%	90.1%	101%	85.9%	78.5%
CCC(=C(c1ccc(OCCN2CCCC2)cc1)c1ccc(OCCN2CCCC2)cc1)c1ccc(Cl)cc1	-40.5% (active)	-44.1% (active)	-7.08% (active)	-43.4% (active)	-20.2% (active)	-57.6% (active)	-47.4% (active)	10.5%	84.8%
CN(C)c1ccc(/C=C/C(=O)c2ccc(-n3cc(CN4CCN(c5cc6c(cc5F)c(=O)c(C(=O)O)cn6C5CC5)CC4)nn3)cc2)cc1	7.11% (active)	-24.6% (active)	23.3%	93.1%	39.6%	46.6%	57.4%	92.1%	71.6%
Cc1ccc(Sc2oc(-c3ccc(C)cc3)nc2[P+](c2ccccc2)(c2ccccc2)c2ccccc2)cc1	-18.8% (active)	-37.6% (active)	5.45% (active)	-3.08% (active)		-3.45% (active)	-8.27% (active)	1.73% (active)	-3.38% (active)
O=C(NCCCCNC(=O)OCc1ccc2c(Cl)cc(Cl)c(O)c2n1)OCc1ccc2c(Cl)cc(Cl)c(O)c2n1	17%	25%	11.2%	38.9%	11.1%	-40.3% (active)	21.9%	3.44% (active)	30.5%
O=C1NC(=O)c2c1c1c3ccccc3ccc1c1[nH]c3ccc(Br)cc3c21	11.4%	-19.9% (active)	14.7%	10.3%	14.4%	8.73% (active)	78.4%		31%
COc1ccc2c(c1)[n+]([O-])c(C(=O)/C=C/C=C(\Cl)c1cc(OC)c(OC)c(OC)c1)c(C)[n+]2[O-]	89.5%	109%	43.7%	108%	64.6%	93%	68%	91%	38%
CC[C@]12C=CCN3CC[C@@]4(c5cc(NC(=O)CCC(=O)OCc6cn(Cc7ccc(F)cc7)nn6)c(OC)cc5N(C)[C@H]4[C@@](O)(C(=O)OC)[C@@H]1OC(C)=O)[C@@H]32	94.2%	104%	103%	98.2%	108%	104%	108%	109%	90.7%
COC(=O)CNC(=O)[C@H](Cc1ccccc1)NCc1ccncc1	97%	91%	98.3%	107%	104%	113%	106%	103%	80.7%
COC(=O)/C=C1/SC(=Nc2ccc(C)cc2)N(CCc2c[nH]c3ccc(O)cc23)C1=O	-27.4% (active)	1.84% (active)	29.4%	51.1%	27.5%	32.7%	55.1%	50%	98.4%
COC(=O)c1ccc2c(c1)C(=O)c1c-2n(CCCN)c(=O)c2cc([N+](=O)[O-])ccc12	-45.3% (active)	-40.4% (active)	-65.3% (active)	-77.1% (active)	-81.7% (active)	-93.2% (active)	-71% (active)	-39.4% (active)	-81.8% (active)
COC(=O)c1c2c(c(C)[n+]([O-])c1C)C(=O)C=C(NCc1ccc(Br)cc1)C2=O	1.3% (active)	-28.3% (active)	1.05% (active)	-92.8% (active)	-53.4% (active)	-73.4% (active)	-7.62% (active)	-8.51% (active)	-10.7% (active)
CN(C)CC(=O)Nc1ccc2ncnc(Nc3ccc(Oc4cccc(C(F)(F)F)c4)c(Cl)c3)c2c1	-1.46% (active)	31.2%	55.5%	51.5%	8.24% (active)	42.5%	79.1%	54.3%	19.7%
Cc1ccc(-c2csc(NC(=O)CN3CCN(c4cc5c(cc4F)c(=O)c(C(=O)O)cn5C4CC4)CC3)n2)cc1	-0.152% (active)	6.21% (active)	10.6%	20.8%	25.4%	14.8%	47.8%	4.91% (active)	-7.14% (active)
N#Cc1nn(-c2cc(=O)[nH]c3ccc(Cl)cc23)c(N)c1C#N	0.706% (active)	-24.6% (active)	95.8%	91.5%	102%	108%	103%	98.5%	74.6%
Cc1ccc(-c2nn(-c3ccccc3)cc2C=C2C(=O)ON=C2C(C)C)cc1	-23.5% (active)	-23.1% (active)	59.7%	85.4%	54.7%	87.7%	56.4%	96.4%	110%
COc1cccc(CNc2ncnc3c2ncn3C2OC(CO)C(O)C2O)c1O (centres undefined)	-9.69% (active)	-28.5% (active)	6.83% (active)	11.3%	-23.4% (active)	-0.409% (active)	-27% (active)	2.34% (active)	-61.5% (active)
COc1ccc2nc(NC(=O)CSc3nnc4n3S(=O)(=O)c3ccccc3N4C)sc2c1	65.1%	74.1%	84.6%	107%	12.9%	112%	89.8%	98.5%	136%
COC(=O)c1c2c(c(C)[n+]([O-])c1C)C(=O)C(NCc1ccc(Cl)cc1)=CC2=O	48.6%	69.8%	33.1%	36.6%	61.2%	-7.64% (active)	92.2%	54.8%	95.8%
